Screening data from PubChem BioAssay.
Compounds with a hit are over-represented: about 5.7% of the library has one in this group of screens.
JMJD2E inh = qHTS Assay for Inhibitors of Human Jumonji Domain Containing 2E (JMJD2E); 1.6% of 230,000 active; Potency, µM (titrated, usually from 57.1 µM), inactives show at the highest dose activity change, negative = inhibition, most hits filed as inhibitors; AID 2147, 2009; Lysine-specific demethylase 4E (Homo sapiens), B2RXH2; JMJD2E catalytic domain, FDH-coupled NADH fluorescence (FDH is formaldehyde dehydrogenase); active means well fitted inhibition curve with a large enough effect, not every such curve was filed as active; inconclusive means small, poorly fitted or top-dose-only effect, or another doubt; inactive means no such curve, though single readings can be large or run the other way;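 further: potency means the concentration at half of the fitted maximal effect; 0% = wells with enzyme and -100% = buffer wells without enzyme; nearly all actives have a fitted effect of over 50% in size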
Target sequence (B2RXH2 1-337 limits assumed): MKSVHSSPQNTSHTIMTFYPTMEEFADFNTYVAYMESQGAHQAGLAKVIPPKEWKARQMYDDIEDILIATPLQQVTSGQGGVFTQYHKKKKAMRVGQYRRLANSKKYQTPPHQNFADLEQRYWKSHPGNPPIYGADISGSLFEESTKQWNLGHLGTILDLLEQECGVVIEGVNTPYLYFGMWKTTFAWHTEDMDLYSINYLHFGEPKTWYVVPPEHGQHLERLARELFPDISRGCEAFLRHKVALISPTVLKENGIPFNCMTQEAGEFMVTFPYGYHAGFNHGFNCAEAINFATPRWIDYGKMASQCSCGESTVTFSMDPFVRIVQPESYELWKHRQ
BAZ2B inh = qHTS Assay for Inhibitors of BAZ2B. Bromodomain adjacent to zinc finger domain protein 2B (Homo sapiens), Q9UIF8. Potency, µM (highest dose often 114 µM), without a hit: top-dose activity change, negative = inhibition, actives largely listed as inhibitors. AlphaScreen BAZ2B-H3K14Ac peptide displacement. AID 504333, 2011. 4.4% of 360,000 active; further: potency means the concentration at half of the fitted maximal effect; on the % scale 0 is the no-effect control and ±100 the full control effect; nearly all actives have a fitted effect of over 60% in size
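AlphaScreen displacement of biotin-H3(5-23)K14Ac peptide (50 nM final) from BAZ2B (50 nM final) in PBS pH 7.4, 0.01% Tween-20; complex preformed 30 min RT, then compounds (top 110 uM) 30 min RT, beads 20 min dark.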
L3MBTL1 inh = qHTS Assay for the Inhibitors of L3MBTL1 | 0.66% of 230,000 active | Potency, µM (titrated, usually from 57.1 µM), inactives show at the highest dose activity, negative = inhibition, most hits filed as inhibitors | AID 485360, 2010 | Lethal(3)malignant brain tumor-like protein 1 (Homo sapiens), Q9Y468 | AlphaScreen L3MBTL1–H3K9me1 peptide binding; further: potency means the concentration at half of the fitted maximal effect; on the % scale 0 is the no-effect control and ±100 the full control effect; nearly all actives have a fitted effect of over 60% in size
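First, the protein-peptide complex forms for 30 min at room temperature (L3MBTL1 50 nM, biotinylated H3K9me1 peptide 75 nM). Next, compounds are pin-transferred and incubated 30 min. Finally, AlphaScreen beads are added and read after 30 min.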
JMJD2A Tudor = qHTS Assay for Inhibitors of JMJD2A-Tudor Domain | 4.4% of 390,000 active | Potency, µM (titrated, usually from 114 µM), without a hit: top-dose activity change, negative = inhibition, hits mostly inhibitors | AID 504339, 2011 | AlphaScreen JMJD2A-Tudor / H3K4me3 peptide binding; further: potency means the concentration at half of the fitted maximal effect; on the % scale 0 is the no-effect control and ±100 the full control effect; nearly all actives have a fitted effect of over 50% in size
PI5P4Ka inh = qHTS for Inhibitors of phosphatidylinositol 5-phosphate 4-kinase (PI5P4K) | PI5P4Kalpha enzyme, ADP-Glo luminescence, 60 min; hits give low values | max response, % | 1.2% of 330,000 active | Phosphatidylinositol 5-phosphate 4-kinase type-2 alpha (Homo sapiens), P48426; active means max response of -50% or lower; inconclusive means between -30% and -50%; inactive means -30% or higher; further: value at the top dose of about 77 µM; on the % scale 0 is the no-effect control and ±100 the full control effect
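Human PI5P4Kalpha with substrate in 0.038 M HEPES pH 7.4, 0.28 mM EGTA, 0.1% CHAPS, 5% DMSO; reaction started with 5 microM ATP (final), 60 min at room temperature. ADP formed read by ADP-Glo luminescence.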
HP1b chromo inh = HTS for Inhibitors of HP1-beta Chromodomain Interactions with Methylated Histone Tails. Chromobox protein homolog 1 (Homo sapiens), P83916. AlphaScreen HP1-beta / biotin-H3K9me3 peptide binding. Potency, µM (doses to about 114 µM), inactives show at the top dose activity change, negative = inhibition, most hits filed as inhibitors. 0.56% of 390,000 active; further: potency means the concentration at half of the fitted maximal effect; nearly all actives have a fitted effect of over 70% in size
Target sequence (P83916 whole entry, looked up): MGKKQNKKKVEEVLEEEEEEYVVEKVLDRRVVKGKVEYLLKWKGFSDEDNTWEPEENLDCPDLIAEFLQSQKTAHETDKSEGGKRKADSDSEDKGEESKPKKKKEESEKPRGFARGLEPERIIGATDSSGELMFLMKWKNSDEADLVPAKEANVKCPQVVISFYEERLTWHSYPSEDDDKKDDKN
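HP1-beta protein (50 nM final) preincubated 30 min at room temperature with biotinylated H3(1-18)K9me3 peptide (50 nM) in PBS pH 7.4, 0.01% Tween-20, then compound added for 30 min. AlphaScreen streptavidin donor/nickel chelate acceptor beads (10 ug/mL final), 30 min dark, luminescence read.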
The depositor's hits bear a star; ? = inconclusive; · = no result shown; [ ] = dose if it differs, or a comment. Unless noted, the call rests on the fitted dose curve; in most records, active means well fitted inhibition curve with a large enough effect; inconclusive means small, poorly fitted or top-dose-only effect; inactive means no such curve, though single readings can be large or run the other way.

SMILES	JMJD2E inh	BAZ2B inh	L3MBTL1 inh	JMJD2A Tudor	PI5P4Ka inh	HP1b chromo inh
C=CCOc1ccccc1CNc1ccc2[nH]c(=O)[nH]c2c1	?	56µM*	-6%	?	-3	?
O=C(c1ccc([N+](=O)[O-])cc1)N1CCSC1c1ccc(Br)cc1 (configuration not stated)	-3%	?	·	-12%[11.4 µM]	5	16µM*
COc1ccc(C(=O)Nc2nnc(C3=COCCO3)o2)cc1	·	16µM*	·	40µM*	-4	45%
COc1ccc(-c2csc(/C(C#N)=C\c3ccc(O)c([N+](=O)[O-])c3)n2)cc1OC	13%	11µM*	-15%	13µM*	?	?
C[C@H](O)CO[C@H]1[C@H]2O[C@H]3[C@H](O)[C@@H](O)[C@@H](O[C@H]4[C@H](O)[C@@H](O)[C@@H](O[C@H]5[C@H](O)[C@@H](O)[C@@H](O[C@H]6[C@H](O)[C@@H](OC[C@H](C)O)[C@@H](O[C@H]7[C@H](O)[C@@H](OC[C@H](C)O)[C@@H](O[C@H]8[C@H](O)[C@@H](O)[C@@H](O[C@@H]([C@@H]1O)[C@@H](CO)O2)O[C@@H]8CO)O[C@@H]7CO)O[C@@H]6CO)O[C@@H]5CO)O[C@@H]4CO)O[C@@H]3CO	-1%	·	·	·	·	·
CCN1CCn2c3c(c4cc(Cl)ccc42)CCCC31 (configuration not stated)	?	35µM*	-11%	-26%[11.4 µM]	21	4%
COc1ccccc1C(=O)NC(=O)COC(=O)c1nccnc1N	·	·	-16%	40µM*	0	11%
CCOc1ccc(NC(=O)N(Cc2c[nH]c3ccccc23)C2CCCCC2)cc1	·	·	·	-18%	·	11%
Cc1cc(Cl)ccc1NNC(=O)c1c(C)noc1C	-9%	-16%	7%	79µM*	-5	-7%
CC1(C)Oc2ccc3ccc(=O)oc3c2/C(=C/Nc2cccc(O)c2)C1=O	-11%	?	·	40µM*	-1	?
Cc1cc(NC(=O)CSc2nnc(C3COc4ccccc4O3)o2)no1 (configuration not stated)	-2%	50µM*	-3%	-11%	4	8%
CC(C)c1cccc(C(C)C)c1NC(=O)COC(=O)[C@H](C)NC(N)=O	-4%	-8%	·	-14%	-11	13%
Cc1ccc(C)c(S(=O)(=O)N2CCN(Cc3cc4c(cc3O)OCO4)CC2)c1	·	40µM*	-30%	32µM*	2	-30%
Cc1ccc(-c2nc3c(c(SCC(=O)N4CCCCC4)n2)Cc2cc(C)ccc2O3)cc1	·	-16%	·	-18%	·	11%
Cc1cccnc1NCc1ccc(O)c2ncccc12	18µM*	13µM*	28µM*	22µM*	-2	-15%
COC(=O)c1ccccc1NC(=O)CCCn1c(=O)c2cccn2c2cccnc21	·	-11%	·	-21%	·	19%
O=[N+]([O-])c1ccccc1OCCN1CCOCC1	·	8%	5%	-15%	-3	9%
COc1ccccc1NC(=O)CCCCCN1C(=O)c2cccc([N+](=O)[O-])c2C1=O	·	-4%	0%	-31%	-1	36%
CCOC(=O)c1ccccc1NC(=O)CSc1cn(CC(=O)N2CCCCC2)c2ccccc12	·	-13%	·	-9%	·	30%
CN(C)S(=O)(=O)c1ccc2c(c1)N(CC(=O)NCc1ccc(F)cc1)C(=O)CS2	·	-19%	·	-16%	·	65%
CCN(CC)c1ccc(/C=C2/C(=O)ON=C2C)cc1	5%	40µM*	-17%	45µM*	-1	?
Cc1ccc(-c2noc(-c3ccc(N4CCCCC4C)c([N+](=O)[O-])c3)n2)cc1 (configuration not stated)	·	-12%	·	-13%	·	26%
Nc1nc(-c2ccc(F)cc2)cs1	1%	?	-3%	-23%	-3	-39%
COc1cccc(COCCN2CCN(S(=O)(=O)c3ccccc3)CCC2=O)c1	·	·	·	-5%	·	20%
